# Data reported in PMC12136788.
# Positions count from the first letter of the chain named. Whole data set: some 24,000 sequences, median “enrichment r” near 0.99, cut for the highest 2% near 3.7. This is one part of a sample in which the highest values are shown more often than they occur.
# T1: UNK ZnF1-3 (human, UniProt Q9C0B0 31-174)
# T1 sequence: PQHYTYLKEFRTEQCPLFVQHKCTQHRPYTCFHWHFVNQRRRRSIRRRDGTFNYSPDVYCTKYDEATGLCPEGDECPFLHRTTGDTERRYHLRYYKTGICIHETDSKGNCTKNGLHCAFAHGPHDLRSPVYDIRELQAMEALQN
# B1: chr9:74900086:74900087:+_ENSMUSG00000007656_ENSMUST00000169492|mus_mus|motif|central (ssRNA)
# RNA: GGGAGUUCUACAGUCCGACGAUCUUGUCCCAAGUGAGGAUACCUUGCCUUUAACUUUGCUUCUUCAGCUUUCUCUGGACGGGUUACUUUAUCUUCCAUUUCCUUUUGCUCCUCCGCAGACGCUGCCUCGGGGACUUCCGCGGACAACAGAGGAUUGAGCAUCA
# B2: chr3:139236485:139236486:-_ENSG00000114115_ENST00000232219|hu_mus|FALSE|FALSE (ssRNA)
# RNA: GGGAGUUCUACAGUCCGACGAUCCUGAAGACCAAGGUUAUCUCCUCGGGCUGUUCGGGCUGCUCAGUGUACUUUCUUAAACACUUGCUUGCAGAUCACACCCUCAGCUCUCAUUUCCAGGUGAAGUUCAUCACCCUCGAUCCACAACAGAGGAUUGAGCAUCA
# B3: 133975656_133975776_5164_3pUTR_ENSG00000205060_ENST00000378509|human|control|control (ssRNA)
# RNA: GGGAGUUCUACAGUCCGACGAUCCAUUUCUCUGUCCGUUUAGGUCAAUGCCAACUGGUCCACCAGUGAACAUGUCCACCGGCCCUGAGCUAACUCAUUGGUUUAUUAUUCCUGACCUAAGGUGUUUUACUUCCCCUCUCCAUACAACAGAGGAUUGAGCAUCA
# B4: chr1:39494447:39494448:+_ENSG00000168653_ENST00000372967|hu_mus|hu_hu_hu_mus_False|18_98 (ssRNA)
# RNA: GGGAGUUCUACAGUCCGACGAUCGCACCGAGCGGCGAUCUUGUAGGGCUGUUCUGCGCUUAGGAACAUAAAGUGCCGGUCCAGGCUGAUGCCCAGCUUUUUCUGUAUGUCAAGGAAAGGCAUGGCCCUGCAGUGCCCUUGUCACAACAGAGGAUUGAGCAUCA
# B5: chr20:43533646:43533647:+_ENSG00000166913_ENST00000353703|hu_hu|motif|central (ssRNA)
# RNA: GGGAGUUCUACAGUCCGACGAUCGAAAUUUAGUGCCAGACCAAGACGAAUUGGGUGUGUAGGCUGCAUUUCUUUCUUACGGAUUUCAAAUGCUUCCUGGUAAGCCUGCUGGGAGUUCGACACAGUGGUUUGUUUGUUGUCUCCCAACAGAGGAUUGAGCAUCA
# B6: chr11:77340908:77340909:-_ENSG00000074201_ENST00000525064|hu_hu|hu_hu_hu_mus_True|8_8 (ssRNA)
# RNA: GGGAGUUCUACAGUCCGACGAUCGUUUGGAUCCCUGGACACCGCAUGUAAACUAAUGGUGGGGUAUUCCAGUGAGAAUCCUAAUCCCGAACCAUCUAACCAGGACAGGCGGCUCUCCGCGAUGUAAAGGGUACCAGUGCCGAGCAACAGAGGAUUGAGCAUCA
# B7: 135097835_135097955_579_3pUTR_ENSMUSG00000040731_ENSMUST00000036125|mouse|control|control (ssRNA)
# RNA: GGGAGUUCUACAGUCCGACGAUCAAGUCCAUGUUGGAGCCACGCAGAGGAGGGCCAUCUCGAAAGCGACUCCCCAUUGGAGGGCCUGCUCGCCGGUCCCCAGGGCGACUGCCCCCCCUACCCCCUAAGAAGUCAUCCCUGUAGCAACAGAGGAUUGAGCAUCA
# B8: chr18:9954606:9954607:+_ENSG00000101558_ENST00000400000|hu_hu|FALSE|FALSE (ssRNA)
# RNA: GGGAGUUCUACAGUCCGACGAUCACCAUUUCCCCAAGGAAUACCUCUUGGCAUUUCCUGAAUGAGUGGGAUUAGCAAUCUAAAUAAAUCAUAUUUCAAGAGGUAACAGCAACAGAUAAAAUUUAAAGGGAUUAUUAAAAUAACCAACAGAGGAUUGAGCAUCA
# B9: chr3:57569730:57569731:-_ENSG00000168374_ENST00000303436|hu_mus|FALSE|FALSE (ssRNA)
# RNA: GGGAGUUCUACAGUCCGACGAUCAUAUUCUACUGUUUCCACAUUAAAACCAAUGGUAGGAAUGGUGGUGACUAUUUCCCCUAAUUUCAGUUUAUACAGAAUUGUCGUCUUGCCAGCAGCAUCCAAUCCAACCAUCAAAAUGCGCAACAGAGGAUUGAGCAUCA
# B10: 54572216_54573035_2393_CDS_ENSG00000067248_ENST00000251636|human|control|control (ssRNA)
# RNA: GGGAGUUCUACAGUCCGACGAUCAUCUUCAAGAUGAAAAACCUCAACAGGAUAACUUCUUCCUGAAAUUCUGAGAAUGGGGCAGUGUGUGAAAUAUGUAGAAAAUUUUUCGCUGUCCACAGUGGCACUCAUUAGAAUCAAGUGCAACAGAGGAUUGAGCAUCA
# B11: chr18:9954606:9954607:+_ENSG00000101558_ENST00000400000|hu_mus|FALSE|FALSE (ssRNA)
# RNA: B8 RNA with A24C, C26A, A27U, U30C, A36C, G37A, U41A, G129A
# B12: chr19:16212804:16212805:+_ENSG00000167460_ENST00000300933|hu_mus|hu_hu_hu_mus_False|48_58 (ssRNA)
# RNA: GGGAGUUCUACAGUCCGACGAUCAACAAUUCUGGAGUGAAGGAAAGAUGUAACAUGGAACAGCAUUAAAGCUCAGUAUUACUAUAUGUGGGUAAUUAUGAUCACCCCAGCAUUCUCGCUUGGAAUGCUUAAAGACAAUCUGUUCAACAGAGGAUUGAGCAUCA
# B13: 36138064_36138184_3590_3pUTR_ENSG00000100320_ENST00000405409|human|control|control (ssRNA)
# RNA: GGGAGUUCUACAGUCCGACGAUCAAAGCAAAAGCAAAAUCCUCCCUGCCCCCAUUCCCUAGAACUGUGAAAGCCCGCAUCCCAUUCCCCGCUCCUCUAACUAAAAUAUUUAUAUACAUACAACAAAAAUUGUCUUAACAGCAACAACAGAGGAUUGAGCAUCA
# B14: chr9:42776432:42776433:-_ENSMUSG00000059495_ENSMUST00000165665|mus_hu|FALSE|FALSE (ssRNA)
# RNA: GGGAGUUCUACAGUCCGACGAUCUAACAAAUUUAUAGUCAAGAAAAUAAAAUUUGCUUUCCUCUCCCACCCAAAUCCCAACCCUCAAUAGAAAAGACGACAAUGGAAGAAAACACACCCAUUUUCAAGUGCCUGCUAUUUAGUCAACAGAGGAUUGAGCAUCA
# B15: chr3:75345182:75345183:-_ENSMUSG00000027835_ENSMUST00000161137|mus_hu|FALSE|FALSE (ssRNA)
# RNA: GGGAGUUCUACAGUCCGACGAUCAUGUGGUCUCAGCUUCAUUCUUCAUCUCUUCCAUUGUCAUCCUCAUUCAAAAGCCAACUACAGUUGAAAAAGCAGUGCUAAAAUGCAGAGGAAUCUUCAUUCACUGCAAUAUUUCUUCUCCAACAGAGGAUUGAGCAUCA
# B16: 104554200_104554320_324_3pUTR_ENSMUSG00000032621_ENSMUST00000074616|mouse|control|control (ssRNA)
# RNA: GGGAGUUCUACAGUCCGACGAUCAUCAGAUCCAUACAAAGAAACAAAUAAGAAGAACAUAAGGCUUUCCUUUUAUCCUGCUCUAUUAGGAAAAAUAAAAGUGAGCAAAACUUCAAAGACUAACAAUCUCAUUAAUGGAACAUUCAACAGAGGAUUGAGCAUCA
# B17: chr19:16212804:16212805:+_ENSG00000167460_ENST00000300933|hu_mus|hu_hu_hu_mus_False|8_78 (ssRNA)
# RNA: GGGAGUUCUACAGUCCGACGAUCAACAAUUCUGGAGUGAAGGAAAGAUGUAACAUGCAAUUAAUUAAAAGCUCAGUCAGAAGGCACAUGGGCAACAAUGAUCACCCCAGCAUUCUCGCUUGGAAUGUGCUUGAGAAAUCUGUUCAACAGAGGAUUGAGCAUCA
# B18: chr12:493273:493274:-_ENSG00000073614_ENST00000399788|hu_mus|hu_hu_hu_mus_False|48_58 (ssRNA)
# RNA: GGGAGUUCUACAGUCCGACGAUCUUUUCUCUCCACCACAGGGAUCUUCAAUGUAGAUCCUUGAAGUUCCCAAAAUUUUGCUAGUUGAUCCAAGAAAUCCAAUCUUACUCUAGUCAUUGCCUCAAGUUCAUUCAGGCGCUGGACCAACAGAGGAUUGAGCAUCA
# B19: chr2:73656703:73656704:-_ENSMUSG00000027104_ENSMUST00000100009|mus_hu|FALSE|FALSE (ssRNA)
# RNA: GGGAGUUCUACAGUCCGACGAUCAAGAAAUGGAAGUGGGAAGAAAGAUUCAGUAACACCCCCAUUUAUUAAAACACCAGCAAAUUAAAAGUGAAAUAAAUCACAAUGAAUUAUAAUACAAUUUACACAUUGAGCACAGAAAAACAACAGAGGAUUGAGCAUCA
# B20: chr16:94664741:94664742:+_ENSMUSG00000040785_ENSMUST00000117648|mus_hu|mus_mus_mus_hu_False|8_68 (ssRNA)
# RNA: GGGAGUUCUACAGUCCGACGAUCUGGUACUGAUCUUGGUAGCUGAUAUUCAGGAGAAAGGCUGGCCAAAGGUGUGUAUAUGCUGGUGUACUGGGGCAAACCUGGUAACACGUUUAUGUAUGCUGGCCGCUGGGUGAUGAUAUCCAACAGAGGAUUGAGCAUCA
# B21: chrX:53596632:53596633:-_ENSG00000086758_ENST00000262854|hu_mus|FALSE|FALSE (ssRNA)
# RNA: GGGAGUUCUACAGUCCGACGAUCGGCGUGCUUCUCUGUACUCUCAGCCAUAGCAAGCGCCCGUCCCAGGGCUGCUUUCACUUCAUUCACUAGGGCCACUUGAGCAUCUGUGCCACUCCCCGCAGCAGCCAGACUUGCAAGGAACAACAGAGGAUUGAGCAUCA
# B22: chr12:39756943:39756944:-_ENSG00000139116_ENST00000544797|hu_mus|hu_hu_hu_mus_False|18_98 (ssRNA)
# RNA: GGGAGUUCUACAGUCCGACGAUCGGUUUGGCUGUUACCCCCGAGGGAAUCCUGCAAGAGUCUUGUCAGCUUAGAGUCUCUGUAAGGGACAUGGGUGGCUCUCUUGCUCUUGUCCCCCAAGGCACUUAUUACAUUCCCAAGAGCCAACAGAGGAUUGAGCAUCA
# Molecular target: T1, UNK ZnF1-3
# Assay: nsRBNS (natural sequence RNA bind-n-seq); RBNS binding buffer (assumed for nsRBNS): 25 mM Tris pH 7.5, 150 mM KCl, 3 mM MgCl2, 0.01% Triton X-100, 500 ug/ml BSA, 20 U/ml SUPERase-In, 4 C; UNK is unkempt and MSI1 is Musashi-1; names of the RNAs are library labels; protein concentration not given here; high values mean tight binding
row,Binder,binding signal [enrichment R]
1,B1,0.353
2,B2,0.756
3,B3,0.604
4,B4,0.479
5,B5,0.731
6,B6,1.2
7,B7,0.982
8,B8,3.36
9,B9,0.905
10,B10,1.16
11,B11,4.49
12,B12,0.913
13,B13,3.79
14,B14,4.14
15,B15,1.23
16,B16,0.765
17,B17,1.42
18,B18,0.927
19,B19,4.55
20,B20,1.06
21,B21,1.52
22,B22,0.694
